Results filed as inconclusive are left out. The source made the active and inactive calls. How the source made its calls, unless noted: active means hit-call score of the fitted dose curve at least 0.9, where 1 is the maximum; inconclusive means response in the unintended direction; inactive means score below 0.9.
Assays:
[1] = biological target: zebrafish Estrogen Receptor (ESR1), esr1 (gene 259252) (UniProt P57717); assay: ATG_zfER1_XSP1: Attagene TRANS-FACTORIAL Multi-Species (XSP1) HepG2 Assay for zebrafish Estrogen Receptor (ESR1) (AID 2283772)
How it was run: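 HepG2 cells transiently transfected with a GAL4-UAS reporter and chimeric zebrafish ER-Gal4, dosed 24 h with 3 nM 6-alpha-fluorotestosterone present. Reporter mRNA measured by RT-PCR and capillary electrophoresis; gain of signal versus DMSO.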

[2] = test system: zebrafish Estrogen Receptor (ESR2B), gene 317733; assay: ATG_zfER2b_XSP1: Attagene TRANS-FACTORIAL Multi-Species (XSP1) HepG2 Assay for zebrafish Estrogen Receptor (ESR2B) (AID 2283773)
How it was run: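 Multiplexed TRANS format in transfected HepG2 liver cells, chimeric NR-Gal4 from zebrafish ESR2B. 24 h dosing; medium contains 3 nM 6-alpha-fluorotestosterone. mRNA induction by RT-PCR/CE, positive direction vs DMSO.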

[3] = test system: frog Estrogen Receptor (ESR1), gene 398734; assay: ATG_frER1_XSP1: Attagene TRANS-FACTORIAL Multi-Species (XSP1) HepG2 Assay for frog Estrogen Receptor (ESR1) (AID 2283777)
How it was run: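 Transient MRTU transfection, HepG2 (human liver); 24 h dosing, 3 nM 6α-fluorotestosterone co-added; RNA → RT-PCR → 6-FAM labeling → CE; upward activity vs DMSO.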

[4] = biological target: Peroxisome proliferator-activated receptor gamma (Homo sapiens) (UniProt P37231); assay: ATG_hPPARg_XSP1: Attagene TRANS-FACTORIAL Multi-Species (XSP1) HepG2 Assay for human Peroxisome Proliferator-activated Receptor gamma (PPARg) (AID 2283800)
How it was run: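 Reporter mRNA induction, measured by RT-PCR with capillary electrophoresis 24 h after dosing, scored as gain over DMSO. Transfected HepG2 cells express exogenous NR-Gal4 chimeras driving GAL4-UAS reporters; medium includes 3 nM 6-alpha-fluorotestosterone.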

[5] = biological target: mouse Peroxisome Proliferator-activated Receptor gamma (PPARg), Pparg (gene 19016) (UniProt P37238); assay: ATG_mPPARg_XSP1: Attagene TRANS-FACTORIAL Multi-Species (XSP1) HepG2 Assay for mouse Peroxisome Proliferator-activated Receptor gamma (PPARg) (AID 2283802)
How it was run: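 Readout is reporter mRNA induction, measured by RT-PCR with 6-FAM labelling, HpaI digestion and capillary electrophoresis, 24 h post-dose relative to DMSO. Transient multi-reporter transfection of human HepG2 with mouse PPARg–GAL4 fusion; 3 nM 6-alpha-fluorotestosterone included.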

[6] = biological target: frog Thyroid hormone Receptor alpha (TRa), thra-a (gene 397942) (UniProt P15204); assay: ATG_frTRa_XSP1: Attagene TRANS-FACTORIAL Multi-Species (XSP1) HepG2 Assay for frog Thyroid hormone Receptor alpha (TRa) (AID 2283804)
How it was run: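 Reporter transcript induction, measured by RT-PCR with 6-FAM labelling and capillary electrophoresis, 24 hr after dosing transiently transfected HepG2 cells expressing a frog TRa-GAL4 fusion; medium contained 3 nM 6-alpha-fluorotestosterone; increase over DMSO scored.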

[7] = biological target: human Thyroid hormone Receptor alpha (TRa), THRA (gene 7067) (UniProt P10827); assay: ATG_hTRa_XSP1: Attagene TRANS-FACTORIAL Multi-Species (XSP1) HepG2 Assay for human Thyroid hormone Receptor alpha (TRa) (AID 2283805)
How it was run: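 Reporter transcripts from the human TRa-Gal4 TRANS unit quantified by RT-PCR, fluorescent labeling and capillary electrophoresis after 24 hours of chemical exposure in transfected HepG2 cells; medium contains 3 nM 6-alpha-fluorotestosterone. Positive direction fit against DMSO.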

[8] = ATG_XTT_Cytotoxicity_XSP1: Cytotoxicity Assessment in the Attagene TRANS-FACTORIAL Multi-Species (XSP1) HepG2 Assay (AID 2283810)
How it was run: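 XTT viability readout taken at 24 hours post-dosing in HepG2 liver cells co-treated with 3 nM 6-alpha-fluorotestosterone. Signal loss relative to DMSO controls reflects cytotoxicity.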

[9] = ATG_M_06_XSP2: Attagene TRANS-FACTORIAL Multi-Species (XSP2) HepG2 Assay for M06 Transcription Factor (Internal Marker) (AID 2283811);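 further: internal background marker reporter mRNA measured by RT-PCR and capillary electrophoresis; hits are increases in signal above the DMSO baseline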
How it was run: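 Readout: fluorescent reporter-mRNA peaks by capillary electrophoresis after RT-PCR and HpaI digest, scored upward relative to DMSO. Transfected HepG2, 24 h chemical exposure, with 3 nM 6-alpha-fluorotestosterone and 1.5 nM norgestrel added.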

[10] = biological target: zebrafish Estrogen Receptor (ER1), esr1 (gene 259252) (UniProt P57717); assay: ATG_zfER1_XSP2: Attagene TRANS-FACTORIAL Multi-Species (XSP2) HepG2 Assay for zebrafish Estrogen Receptor (ER1) (AID 2283816)
How it was run: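 After 24 h compound exposure, RNA from transfected HepG2 cells was reverse-transcribed and reporter transcripts resolved by capillary electrophoresis. The TRANS format reads exogenous zebrafish ER1-Gal4 chimera activity on GAL4-UAS elements; gain of signal against DMSO.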

[11] = test system: zebrafish Estrogen Receptor (ER2a), gene 317734; assay: ATG_zfER2a_XSP2: Attagene TRANS-FACTORIAL Multi-Species (XSP2) HepG2 Assay for zebrafish Estrogen Receptor (ER2a) (AID 2283818);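 further: hits raise reporter mRNA so AC50 reflects activation of zebrafish ER2a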
How it was run: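 Multiplexed trans-reporter readout: RT-PCR then capillary electrophoresis of reporter transcripts after 24 h compound treatment. Human HepG2 carries transfected zebrafish ER2a-Gal4 chimera; 3 nM 6-alpha-fluorotestosterone plus 1.5 nM norgestrel present. Induction scored against DMSO.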

[12] = test system: frog Estrogen Receptor (ER), gene 398734; assay: ATG_frER1_XSP2: Attagene TRANS-FACTORIAL Multi-Species (XSP2) HepG2 Assay for frog Estrogen Receptor (ER) (AID 2283821);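 further: hits raise reporter mRNA above DMSO baseline so potency means agonist or activator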
How it was run: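 Reporter mRNA induction, detected as fluorescence after RT-PCR and capillary electrophoresis, is the endpoint; activity is fitted upward against DMSO. Cells are human liver HepG2 carrying transfected NR-Gal4 chimeras with GAL4-UAS-driven reporters, harvested 24 h post-dosing.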

[13] = biological target: Peroxisome proliferator-activated receptor gamma (Homo sapiens) (UniProt P37231); assay: ATG_hPPARg_XSP2: Attagene TRANS-FACTORIAL Multi-Species (XSP2) HepG2 Assay for human Peroxisome Proliferator-activated Receptor gamma (PPARg) (AID 2283829);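 further: actives raise reporter mRNA above DMSO so AC50 reflects PPARg activation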
How it was run: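 HepG2 cells transiently transfected with GAL4-UAS reporter units driven by chimeric NR-Gal4 proteins; androgen receptor stimulated with 3 nM 6-alpha-fluorotestosterone and 1.5 nM norgestrel. After 24 h, reporter mRNA quantified by RT-PCR and capillary electrophoresis versus DMSO.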

[14] = biological target: mouse Peroxisome Proliferator-activated Receptor gamma (PPARg), Pparg (gene 19016) (UniProt P37238); assay: ATG_mPPARg_XSP2: Attagene TRANS-FACTORIAL Multi-Species (XSP2) HepG2 Assay for mouse Peroxisome Proliferator-activated Receptor gamma (PPARg) (AID 2283830);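 further: hits are gains in reporter mRNA above DMSO so AC50 marks activation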
How it was run: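 Multiplexed TRANS reporter readout: after 24 h chemical exposure of transfected HepG2 cells (with 3 nM 6-alpha-fluorotestosterone, 1.5 nM norgestrel present), RNA reverse-transcribed, amplified, 6-FAM-labelled and resolved by capillary electrophoresis; mouse PPARg-Gal4 induction scored against DMSO.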

[15] = test system: zebrafish Peroxisome Proliferator-activated Receptor gamma (PPARg), gene 557037; assay: ATG_zfPPARg_XSP2: Attagene TRANS-FACTORIAL Multi-Species (XSP2) HepG2 Assay for zebrafish Peroxisome Proliferator-activated Receptor gamma (PPARg) (AID 2283833);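 further: actives increase reporter signal over DMSO so AC50 reflects activation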
How it was run: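 HepG2 cells transiently transfected with multiplexed GAL4-UAS reporter units expressing chimeric NR-Gal4 receptors, dosed 24 h. Reporter mRNA quantified by RT-PCR, fluorescent labelling, HpaI digestion and capillary electrophoresis; gain of signal fitted against DMSO.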

[16] = ATG_M_61_XSP2: Attagene TRANS-FACTORIAL Multi-Species (XSP2) HepG2 Assay for M61 Transcription Factor (Internal Marker) (AID 2283835; active means hit-call score of the fitted dose curve at least 0.9, where 1 is the maximum; inactive means score below 0.9;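 further: reporter mRNA of an internal background marker read by RT-PCR and capillary electrophoresis; active means a rise in signal above the DMSO baseline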)
How it was run: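 Transient MRTU transfection of human HepG2; 24 h chemical dosing with 3 nM 6-alpha-fluorotestosterone + 1.5 nM norgestrel added for AR stimulation. RNA isolated, RT, PCR, FAM-labelled, HpaI cut, CE read. Positive direction vs DMSO.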

[17] = biological target: zebrafish Thyroid Hormone Receptor beta (TRb), thrb (gene 30607) (UniProt Q9PVE4); assay: ATG_zfTRb_XSP2: Attagene TRANS-FACTORIAL Multi-Species (XSP1) HepG2 Assay for zebrafish Thyroid Hormone Receptor beta (TRb) (AID 2283836)
How it was run: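 Transfect HepG2 with multiple reporter transcription units, dose chemical, incubate 24 h. Isolate RNA, reverse-transcribe, amplify and fluorescently label reporter sequences, digest with HpaI, then resolve by capillary electrophoresis. Positive direction fitted against DMSO.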

[18] = CCTE_Deisenroth_H295R-HTRF_384WELL_ESTRADIOL: CCTE's H295R-HTRF Assay Evaluation of Estradiol Concentration, Deisenroth Lab (AID 2284361; active means hit-call score of the fitted dose curve at least 0.9, where 1 is the maximum; inactive means score below 0.9); conditions: actives raise or lower the signal
How it was run: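 Estradiol secreted into medium by H295R adrenocortical cells, quantified by HTRF after 48 h dosing over a nine-point 0.001 - 100 uM final range; gain or loss versus DMSO. Parallel ATP-luminescence viability readout; n=5 experiments.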

[19] = CCTE_Deisenroth_H295R-HTRF_384WELL_TESTOSTERONE: CCTE's H295R-HTRF Assay Evaluation of Testosterone Concentration, Deisenroth Lab (AID 2284373; active means hit-call score of the fitted dose curve at least 0.9, where 1 is the maximum; inactive means score below 0.9); conditions: actives raise or lower the signal
How it was run: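 Testosterone secreted into medium was quantified by direct HTRF immunoassay after a 48 h treatment of H295R adrenocortical cells (nine concentrations, 0.001–100 uM final). Gain or loss fitted relative to DMSO; CellTiter-Glo viability read on same plates.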

[20] = CCTE_Deisenroth_H295R-HTRF_384WELL_CTOX: Cytotoxicity Assessment in CCTE's H295R-HTRF Assay, Deisenroth Lab (AID 2284380)
How it was run: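 Luminescent ATP viability readout (CellTiter-Glo 2.0), multiplexed on plates used for hormone sampling, after 48 h chemical exposure. Human H295R cells; final concentrations 0.001–100 uM in nine steps, technical triplicates, five experiments; DMSO baseline.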

Sequence of Peroxisome proliferator-activated receptor gamma (Homo sapiens) (P37231 whole entry, looked up, the tested form may be a part): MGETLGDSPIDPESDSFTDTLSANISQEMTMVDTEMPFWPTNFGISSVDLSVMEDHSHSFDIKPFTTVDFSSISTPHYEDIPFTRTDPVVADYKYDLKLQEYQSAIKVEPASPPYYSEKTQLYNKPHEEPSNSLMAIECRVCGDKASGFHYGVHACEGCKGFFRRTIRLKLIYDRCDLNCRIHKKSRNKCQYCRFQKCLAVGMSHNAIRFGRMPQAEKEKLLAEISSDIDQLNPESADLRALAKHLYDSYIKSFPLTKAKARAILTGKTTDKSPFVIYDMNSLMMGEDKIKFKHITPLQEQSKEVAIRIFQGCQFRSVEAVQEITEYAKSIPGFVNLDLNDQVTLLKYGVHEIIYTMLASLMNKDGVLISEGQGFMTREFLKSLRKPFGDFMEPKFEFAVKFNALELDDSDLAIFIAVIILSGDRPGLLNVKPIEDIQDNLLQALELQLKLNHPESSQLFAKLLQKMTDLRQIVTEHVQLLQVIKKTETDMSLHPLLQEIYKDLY
Sequence of mouse Peroxisome Proliferator-activated Receptor gamma (PPARg), Pparg (gene 19016) (P37238 whole entry, looked up, the tested form may be a part): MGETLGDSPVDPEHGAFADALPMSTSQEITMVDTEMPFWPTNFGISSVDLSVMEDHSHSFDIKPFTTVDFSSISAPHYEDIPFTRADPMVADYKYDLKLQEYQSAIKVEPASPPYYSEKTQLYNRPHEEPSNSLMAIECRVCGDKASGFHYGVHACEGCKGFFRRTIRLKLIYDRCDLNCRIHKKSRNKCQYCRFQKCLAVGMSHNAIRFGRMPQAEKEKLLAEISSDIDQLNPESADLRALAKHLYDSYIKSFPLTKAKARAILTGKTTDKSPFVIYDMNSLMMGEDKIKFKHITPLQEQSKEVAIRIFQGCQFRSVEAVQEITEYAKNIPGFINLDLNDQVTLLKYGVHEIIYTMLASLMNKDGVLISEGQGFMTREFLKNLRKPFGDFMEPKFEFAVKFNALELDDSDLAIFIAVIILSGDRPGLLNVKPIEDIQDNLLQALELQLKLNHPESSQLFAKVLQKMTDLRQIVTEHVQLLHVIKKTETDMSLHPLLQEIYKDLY
Sequence of frog Thyroid hormone Receptor alpha (TRa), thra-a (gene 397942) (P15204 whole entry, looked up, the tested form may be a part): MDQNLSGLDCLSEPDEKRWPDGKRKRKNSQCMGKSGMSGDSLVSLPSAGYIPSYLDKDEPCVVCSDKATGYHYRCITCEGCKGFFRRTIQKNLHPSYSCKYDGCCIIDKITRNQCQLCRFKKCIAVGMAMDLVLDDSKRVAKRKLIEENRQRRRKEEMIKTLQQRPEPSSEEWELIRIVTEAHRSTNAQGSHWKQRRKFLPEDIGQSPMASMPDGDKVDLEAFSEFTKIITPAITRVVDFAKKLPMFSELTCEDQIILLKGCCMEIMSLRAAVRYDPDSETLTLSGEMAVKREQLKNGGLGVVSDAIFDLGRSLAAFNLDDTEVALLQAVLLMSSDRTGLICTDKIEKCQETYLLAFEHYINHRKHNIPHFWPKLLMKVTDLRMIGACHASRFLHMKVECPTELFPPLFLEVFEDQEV
Sequence of zebrafish Estrogen Receptor (ER1), esr1 (gene 259252) (P57717 whole entry, looked up, the tested form may be a part): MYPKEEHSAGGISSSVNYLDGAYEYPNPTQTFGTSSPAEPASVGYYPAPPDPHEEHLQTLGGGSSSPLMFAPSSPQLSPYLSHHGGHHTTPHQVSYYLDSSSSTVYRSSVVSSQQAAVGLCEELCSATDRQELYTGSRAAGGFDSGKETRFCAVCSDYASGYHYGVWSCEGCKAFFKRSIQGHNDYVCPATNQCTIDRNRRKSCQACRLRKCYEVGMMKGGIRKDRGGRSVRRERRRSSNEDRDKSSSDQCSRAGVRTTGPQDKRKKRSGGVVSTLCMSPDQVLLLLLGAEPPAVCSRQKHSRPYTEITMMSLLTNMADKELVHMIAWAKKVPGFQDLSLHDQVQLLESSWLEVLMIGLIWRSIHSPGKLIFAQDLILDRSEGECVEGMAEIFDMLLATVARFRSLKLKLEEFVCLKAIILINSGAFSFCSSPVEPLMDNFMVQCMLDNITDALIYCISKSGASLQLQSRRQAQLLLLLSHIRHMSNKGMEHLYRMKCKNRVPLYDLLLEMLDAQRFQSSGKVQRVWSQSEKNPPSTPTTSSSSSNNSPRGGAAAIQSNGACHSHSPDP
Sequence of zebrafish Estrogen Receptor (ESR1), esr1 (gene 259252) (P57717 whole entry, looked up, the tested form may be a part): as above
Sequence of human Thyroid hormone Receptor alpha (TRa), THRA (gene 7067) (P10827 whole entry, looked up, the tested form may be a part): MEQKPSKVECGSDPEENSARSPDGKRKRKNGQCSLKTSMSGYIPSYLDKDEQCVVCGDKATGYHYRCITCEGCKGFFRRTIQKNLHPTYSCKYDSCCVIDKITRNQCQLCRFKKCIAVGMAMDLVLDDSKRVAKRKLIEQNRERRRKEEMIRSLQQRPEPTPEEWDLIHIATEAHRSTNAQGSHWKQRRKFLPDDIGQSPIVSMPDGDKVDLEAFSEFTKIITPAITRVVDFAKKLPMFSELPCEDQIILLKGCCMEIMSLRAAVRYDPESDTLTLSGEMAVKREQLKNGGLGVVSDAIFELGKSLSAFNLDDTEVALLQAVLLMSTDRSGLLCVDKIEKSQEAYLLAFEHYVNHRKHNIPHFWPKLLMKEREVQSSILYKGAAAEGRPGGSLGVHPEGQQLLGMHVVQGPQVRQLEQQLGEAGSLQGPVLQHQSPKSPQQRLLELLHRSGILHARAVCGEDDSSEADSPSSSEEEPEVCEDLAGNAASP
Sequence of zebrafish Thyroid Hormone Receptor beta (TRb), thrb (gene 30607) (Q9PVE4 whole entry, looked up): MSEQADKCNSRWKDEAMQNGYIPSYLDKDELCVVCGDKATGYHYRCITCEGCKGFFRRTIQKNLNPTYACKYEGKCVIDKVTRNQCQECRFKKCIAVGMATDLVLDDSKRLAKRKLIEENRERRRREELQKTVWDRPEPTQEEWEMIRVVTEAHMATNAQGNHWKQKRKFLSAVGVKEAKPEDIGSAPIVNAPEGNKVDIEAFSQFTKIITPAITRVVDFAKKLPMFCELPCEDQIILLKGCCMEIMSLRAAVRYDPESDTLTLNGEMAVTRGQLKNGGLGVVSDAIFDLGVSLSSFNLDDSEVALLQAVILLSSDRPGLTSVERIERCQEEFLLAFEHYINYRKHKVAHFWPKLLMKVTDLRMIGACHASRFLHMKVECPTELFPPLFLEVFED

For `CC(C)(c1cc(Cl)c(O)c(Cl)c1)c1cc(Cl)c(O)c(Cl)c1`, the outcome [1] was “inactive”, the AC50 [2] was 9.75 µM (active) and the outcome [3] was “inactive”. For the same compound, the AC50 [4] was 2.73 µM (active), the AC50 [5] was 2.92 µM (active) and the outcome [6] was “inactive”. For the same compound, the outcome [7] was “inactive”, the outcome [8] was “inactive” and the outcome [9] was “inactive”. The outcome [10] was “inactive”, the AC50 [11] was 1.62 µM (active) and the AC50 [12] was 2.8 µM (active). The AC50 [13] was 3.94 µM (active), the AC50 [14] was 3.81 µM (active) and the outcome [15] was “inactive”. For the same compound, the outcome [16] was “inactive” and the outcome [17] was “inactive”.

In the case of `C[C@]12CC[C@H]3[C@@H](CC[C@@]45O[C@@H]4C(O)=C(C#N)C[C@]35C)[C@@H]1CC[C@@H]2O`, the AC50 [18] is reported as 3.06 µM (active), the AC50 [19] is reported as 19 µM (active) and the outcome [20] is reported as “inactive”.

— PubChem BioAssay (EPA / NIEHS)
